Measurements from PubChem BioAssay.
The source made the active and inactive calls. Unless noted, how the calls were made is not given here.

Columns and labels:
[1] = tested on: Wnt5a (protein binding on small-molecule microarray); test: Wnt5a binders on small-molecule microarray, primary screen, biophysical, 635/667 nm fluorescence (AID 1142); details: 635 nm fluorescence, higher = more signal;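 further: fluorescence read at 667 nm with signal to noise per printed feature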
[2] = cell viability in Huh7 cells, primary screen, cytotoxicity control for HCV replication inhibitor project, CellTiter-Glo luminescence, basal, 48 h (AID 1143); details: Huh7 HCV replicon, higher = more signal, called active from +8 up or from −8 down;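 further: Huh7 hepatoma cells carrying a hepatitis C replication reporter with no stimulus; test concentration not given here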
[3] = P. aeruginosa biofilm formation inhibitors, primary screen, PAO1 strain, BacTiter-Glo luminescence, LB-PBS (AID 1144); details: 12 h, higher = more signal
[4] = CREB reporter modulators without forskolin, primary screen, cell-based, PC12, CRE-LacZ reporter, unstimulated (AID 1145); details: no forskolin, luminescence, 4.5 h, higher = more signal, called active from +8 up or from −8 down
[5] = CREB reporter modulators under forskolin, primary screen, cell-based, PC12, CRE-LacZ reporter, forskolin-stimulated (AID 1146); details: luminescence, 4.5 h, higher = more signal, called active from +8 up or from −8 down;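 further: PC12 cells with 6xCRE LacZ reporter stimulated by forskolin 10 µM; beta-galactosidase reporter signal reflecting CREB driven transcription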
[6] = biological target: Streptavidin (Streptomyces avidinii) (UniProt P22629); test: streptavidin binders on small-molecule microarray, primary screen, artefact control for SMM compound annotation, biophysical, 635/667 nm fluorescence (AID 1147); details: streptavidin binding, higher = more signal;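 further: signal reflects streptavidin binding to arrayed compounds as a control protein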
[7] = small-molecule binders of probe aInhba, primary screen, biochemical, small-molecule microarray, 635/667 nm fluorescence (AID 1148); details: higher = more signal;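 further: score merges 667nm spot fluorescence with signal-to-noise for antibody binding to printed compounds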
[8] = biological target: Torsin-1A (Homo sapiens) (UniProt O14656); test: torsin A binders from cell lysate, primary screen, small-molecule microarray, wild-type, 635/667 nm (AID 1149); details: COS7 hTOR1A-WT lysate, 635 nm fluorescence, higher = more signal
[9] = biological target: Torsin-1A (Homo sapiens) (UniProt O14656); test: small-molecule binders of mutant TOR1A in lysate, primary screen, cell lysate, small-molecule microarray, COS7 lysate, 635/667 nm fluorescence (AID 1150); details: COS7 hTOR1A mutant lysate, 635 nm fluorescence, higher = more signal;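 further: score pools 667 nm emission and signal to noise measuring lysate protein binding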
[10] = tested on: Sonic hedgehog protein (Shh); test: small-molecule binders of Shh protein, primary screen, biochemical, small-molecule microarray, 635/667 nm fluorescence (AID 1151); details: small-molecule microarray binding, 635 nm fluorescence; higher = more signal;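 further: Shh protein binding to compounds spotted on small-molecule microarray slides; score combines spot fluorescence intensity with signal-to-noise across triplicate slides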

Torsin-1A (Homo sapiens), sequence (O14656 whole entry, looked up): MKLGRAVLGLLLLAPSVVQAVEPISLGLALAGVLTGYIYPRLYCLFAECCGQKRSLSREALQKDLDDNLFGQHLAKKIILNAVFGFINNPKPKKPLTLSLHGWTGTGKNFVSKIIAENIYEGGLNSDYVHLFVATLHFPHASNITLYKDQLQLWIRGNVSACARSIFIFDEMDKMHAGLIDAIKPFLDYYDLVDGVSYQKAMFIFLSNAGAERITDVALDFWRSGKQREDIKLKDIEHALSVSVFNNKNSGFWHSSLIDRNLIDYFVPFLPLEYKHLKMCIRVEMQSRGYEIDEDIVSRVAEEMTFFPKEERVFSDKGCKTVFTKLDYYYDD
Streptavidin (Streptomyces avidinii), sequence (P22629 whole entry, looked up): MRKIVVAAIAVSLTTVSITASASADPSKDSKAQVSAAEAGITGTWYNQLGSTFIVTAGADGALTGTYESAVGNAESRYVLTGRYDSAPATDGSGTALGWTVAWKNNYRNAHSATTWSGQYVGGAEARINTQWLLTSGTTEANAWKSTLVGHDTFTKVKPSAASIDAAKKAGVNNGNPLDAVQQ

SMILES	composite z-score [1]	z-score [2]	z-score [3]	z-score [4]	z-score [5]	composite z-score [6]	composite z-score [7]	composite z-score [8]	composite z-score [9]	composite z-score [10]
CNS(=O)(=O)c1ccc(C)cc1	0.365	-1.48 (inactive)	-0.307 (inactive)	-0.0576 (inactive)	-0.391 (inactive)	0.385	-0.231	0.293	0.371	0.962
COc1ccc(CCNC(=O)[C@@H]2c3ccccc3C(=O)N(Cc3ccccc3Cl)[C@H]2c2ccc(CO)cc2)cc1	0.177	-0.124 (inactive)	0.603 (inactive)	0.701 (inactive)	-0.977 (inactive)	-0.001	-0.0645	0.25	0.0327	-0.214
Oc1ccc2cc[n+](Cc3sc4ccccc4c3Cl)cc2c1	-0.127	-0.683 (inactive)	-0.521 (inactive)	-0.374 (inactive)	0.232 (inactive)	0.361	-0.12	-0.648	0.11	1.53
CCCC[C@@H]1C[C@H]1[C@@H](NC(=O)c1cccs1)c1ccc(-c2ccccc2)cc1	-0.0739	-2.14 (inactive)	-0.218 (inactive)	1.35 (inactive)	2.05 (inactive)	0.0523	0.0541	-0.473	-0.0352	1.73
CCCC[C@@H]1C[C@H]1[C@@H](NC(=O)c1ccco1)c1ccc(-c2ccccc2)cc1	-0.0076	-2.51 (inactive)	0.0577 (inactive)	0.766 (inactive)	0.576 (inactive)	0.483	0.033	0.618	0.952	-0.308
CN1C(=O)C2C=CC(C(O)c3ccccc3)N(N(c3ccccc3)c3ccccc3)C2C1=O (stereo not given)	-0.117	0.653 (inactive)	0.808 (inactive)	-0.712 (inactive)	0.635 (inactive)	0.39	0.0051	-0.351	-0.398	0.522
COCCOC(=O)N1C(=O)[C@@]2(c3cc(C#CC4(O)CCCCCC4)ccc31)[C@H](c1ccccc1OCCO)N1[C@H](c3ccccc3)[C@H](c3ccccc3)OC(=O)[C@H]1[C@@H]2C(=O)N1CCN(c2ncccn2)CC1	0.839	-1.86 (inactive)	-0.354 (inactive)	0.155 (inactive)	0.411 (inactive)	0.356	0.153	0.456	0.699	0.678
C=CCNC(=O)[C@H]1[C@@H]2C(=O)O[C@@H](c3ccccc3)[C@@H](c3ccccc3)N2[C@@H](c2ccccc2OCCO)[C@]12C(=O)Nc1ccc(C#CCC(C(=O)OC)C(=O)OC)cc12	0.761	-3.8 (inactive)	0.608 (inactive)	-0.0784 (inactive)	0.876 (inactive)	0.999	0.277	0.954	1.06	1.84
CC1CC/C=C\[C@H]2OC34C=CCN(C(C)(C)C)C(=O)[C@H]3N(C(C)CO)C(=O)[C@@H]4C2C(=O)O1 (stereo not given in full)	-0.273	0.4 (inactive)	1.01 (inactive)	-0.22 (inactive)	0.826 (inactive)	-1.3	-0.128	-0.468	-0.441	0.622
CN(C)CCCCCCNC(=O)[C@H]1C[C@H]2C(=O)N3CCC[C@H]3C(=O)N2[C@H]1c1ccc(O)cc1	0.899	-0.865 (inactive)	0.332 (inactive)	-0.268 (inactive)	-0.933 (inactive)	0.192	0.019	1.95	-0.118	2.04
COc1cc2c(cc1OC)CN(C(=O)[C@@H]1[C@H]3C(=O)O[C@H](c4ccccc4)[C@H](c4ccccc4)N3[C@H](c3ccccc3OCCO)[C@@]13C(=O)Nc1ccc(C#CCCO)cc13)CC2	0.283	-1.65 (inactive)	0.219 (inactive)	0.505 (inactive)	-0.988 (inactive)	0.442	0.196	0.0499	0.344	1.13
O=C1C[C@@](C(=O)NCCN2CCOCC2)(c2ccc([N+](=O)[O-])cc2)[C@@H](c2ccc(CO)cc2)N1CC12CC3CC(CC(C3)C1)C2	0.455	-5.78 (inactive)	0.881 (inactive)	1.62 (inactive)	-0.0481 (inactive)	0.379	0.0154	0.179	1.21	1.37
Cc1ccc(S[C@]2(C(=O)O)CC(=O)N(C(C)C)[C@@H]2c2ccc(CO)cc2I)cc1	-0.0822	-2.86 (inactive)	-0.29 (inactive)	0.324 (inactive)	0.289 (inactive)	0.513	0.516	0.523	0.202	-0.189
CCC(CC)C(O)C1C=CC2C(=O)NC(=O)C2N1Nc1ccccn1 (stereo not given)	-0.108	1.06 (inactive)	-0.515 (inactive)	0.246 (inactive)	0.783 (inactive)	-0.12	-0.016	0.147	0.317	0.186
C=CCNC(=O)[C@@H]1[C@H]2C(=O)O[C@H](c3ccccc3)[C@H](c3ccccc3)N2[C@H](c2ccc(O)cc2)[C@@]12C(=O)Nc1ccc(C#CCNC(N)=O)cc12	-0.525	-0.0804 (inactive)	-0.233 (inactive)	1.21 (inactive)	-0.434 (inactive)	-0.325	-0.339	-0.138	0.121	0.316
CC(C)C(O)C1C=CC2C(=O)N(c3ccccc3)C(=O)C2N1Nc1ccc([N+](=O)[O-])cc1 (stereo not given)	0.774	-0.208 (inactive)	0.21 (inactive)	-0.368 (inactive)	-0.343 (inactive)	0.122	0.726	0.0373	0.142	-0.688
O=C1NC(=O)C2C1C=CC(C(O)c1cccs1)N2Nc1ccc(Cl)cc1Cl (stereo not given)	-0.0653	0.0581 (inactive)	-0.24 (inactive)	-0.136 (inactive)	-0.109 (inactive)	-0.695	-0.118	0.352	0.112	-0.0963
C[N+](C)(C)CCCCNC(=O)[C@H]1C[C@H]2C(=O)N3CCC[C@H]3C(=O)N2[C@H]1c1cccc(OCCO)c1	0.0504	0.254 (inactive)	-0.148 (inactive)	-0.667 (inactive)	-0.359 (inactive)	-0.704	0.0569	-0.215	0.678	2
COc1ccc([Si](C)(C)[C@@H]2[C@@H](CCO)O[C@]3(C(=O)N(Cc4ccc(N(C=O)c5ccccc5)cc4)c4ccccc43)[C@H]2C)cc1	0.0862	-6.2 (inactive)	0.00917 (inactive)	4.55 (inactive)	1.03 (inactive)	0.426	0.106	0.164	0.469	0.868
CC(C)C(=C=CC[C@@H](O)c1ccc(OCCO)cc1)C[C@@H](O)c1ccccn1	0.207	-0.661 (inactive)	0.205 (inactive)	0.145 (inactive)	1.4 (inactive)	0.0453	-0.231	0.75	0.205	2.26
COc1ccc(CCNC(=O)[C@@]2(Sc3ccc(C)cc3)CC(=O)N(C3Cc4ccccc4C3)[C@@H]2c2ccc(CO)cc2I)cc1	-0.234	-1.23 (inactive)	0.74 (inactive)	0.649 (inactive)	1.82 (inactive)	-0.814	-0.196	-0.27	0.0598	-0.862
COCCOC(=O)N1C(=O)[C@@]2(c3cc(C#CC4(O)CCCCCC4)ccc31)[C@H](c1ccc(OCCO)cc1)N1[C@H](c3ccccc3)[C@H](c3ccccc3)OC(=O)[C@H]1[C@@H]2C(=O)N1CCN(c2ncccn2)CC1	0.499	-0.922 (inactive)	0.517 (inactive)	0.346 (inactive)	0.838 (inactive)	2.07	0.0541	0.782	0.629	1.17
C=CCN1C(=O)[C@@]2(Cc3ccccc31)N=C(c1ccc(OCCCO)cc1)O[C@H]2c1ccccc1	0.344	-3.53 (inactive)	-0.144 (inactive)	0.47 (inactive)	-1.81 (inactive)	0.0866	0.195	0.698	0.855	1.14
COC(=O)[C@@]1(Cc2ccc(F)cc2)[C@H]2c3cc(C(=O)N(C)C)n(Cc4ccccc4)c3C[C@H]2CN1C(=O)c1ccccc1	0.198	-2.67 (inactive)	-0.22 (inactive)	-0.379 (inactive)	1.42 (inactive)	1.16	0.218	-0.243	0.099	0.0292
CC(C)[Si]1(C(C)C)O[C@@H](c2ccccc2)c2cc(-c3ccc(-c4ccc(Cl)c(Cl)c4)o3)nc(-c3ccccc3)c21	-0.0503	-0.62 (inactive)	0.115 (inactive)	-1.12 (inactive)	2.02 (inactive)	0.105	-0.0044	-0.118	0.261	0.15
CCOC(=O)C[C@H]1[C@H](OC(=O)c2ccc(C(=O)c3ccccc3)cc2)[C@@H](NC(=O)c2ccccc2)c2cc(OCCCO)ccc2N1C(=O)Cc1ccc(OC)cc1	0.285	0.0963 (inactive)	-0.0343 (inactive)	2.75 (inactive)	0.0836 (inactive)	0.101	-0.0413	-0.0962	0.322	-0.0887
C=C(CCCC)/C(=C/C[C@@H](OC(C)=O)c1ccc(OCCO)cc1)c1cnc2ccccc2c1	-0.0157	-0.842 (inactive)	-1.02 (inactive)	1.21 (inactive)	-0.438 (inactive)	0.514	-0.0405	-0.197	0.101	1.77
C=CCOC(=O)[C@H]1[C@@H]2C(=O)O[C@@H](c3ccccc3)[C@@H](c3ccccc3)N2[C@@H](c2ccc(OCCOC(=O)[C@@H]3C[C@@H]4C(=O)N[C@@H](CCCCNC(C)=O)C(=O)N4[C@@H]3c3ccc(O)cc3)cc2)[C@]12C(=O)Nc1ccccc12	0.39	-0.0424 (inactive)	-0.122 (inactive)	-0.126 (inactive)	-0.464 (inactive)	-0.0038	0.095	0.665	0.505	2.05
